The campaign covered roughly 68,000 compounds. About 2,700 (4%) showed an effect of 50% or more. The sample as a whole holds a higher share of strong results than the screen did.

This note sets out measurements from ChEMBL document CHEMBL4513216, “Probing the Open Global Health Chemical Diversity Library for Multistage-Active Starting Points for Next-Generation Antimalarials” (ACS Infect Dis, 2020).

The subject of the assay is Plasmodium berghei. The experiment in a line: Screen against P. berghei liver stage (PbLuc), transformed with Luciferase, at 2uM. The class given is functional, HepG2. The conditions noted are these: tested at 2 uM.
On to `Cc1nc(CCCNC(=O)C2CC(=O)N(C3CC3)C2)sc1C` (configuration not stated), for which the INHIBITION is -52.42%.
Regarding `Cn1cccc1C(=O)N1CCO[C@H]2[C@H](OCc3cccnc3)CC[C@@H]21`, the INHIBITION is reported as 0.32%.
Under `O=c1c(Cc2ccc(Cl)cc2Cl)c(O)ccn1CC1CC1` stands 31.56%.
As for `Cc1ccn2ncc(C(=O)N3CCCC(c4noc(C)n4)C3)c2n1` (configuration not stated), the figure is 50.52%; as for `CC(C)Cc1cc(NC(=O)c2ccccc2F)n(C)n1`, -68.24%; as for `Cn1nccc1C(=O)N1CCN(C(=O)C2CC2)[C@@H]2CS(=O)(=O)C[C@@H]21`, 17.73%.
Under `Cc1occc1C(=O)N1CCC2(CCN(Cc3ccccn3)C2=O)C1` (configuration not stated) stands 49.25%.
As for `CCn1nc(C)cc1S(=O)(=O)N1CCC2(CCCN(C(C)C)C2=O)C1` (configuration not stated), the INHIBITION came to 55.36%.
With `COCCC1(CO)CCCN(Cc2ccncc2)C1` (configuration not stated), the INHIBITION came out at 10.53%.
Under `NC(=O)CCn1cc(CNCCCc2ccncc2)c2ccccc21` stands 3.49%.
As for `Cn1cc(CN2CCOC(c3cccc(-c4cccc(F)c4)n3)C2)cn1` (configuration not stated), the figure is 53.16%; as for `CCc1nc2n(n1)CC(NCc1cn(C)nc1-c1cccnc1)CC2` (configuration not stated), 54.29%.
As for `O=C(Nc1ncc[nH]1)c1cc(-c2cccnc2)n[nH]1`, the figure is -36.68%.
For the molecule `COCC(=O)N1C[C@H]2CCCC(OCc3cccnc3)[C@H]2C1` (some centres not stated), the INHIBITION was -34.83%.
As for `Cc1nc2c(c(N3CC=CC3)n1)CCN(c1ncccc1C(N)=O)CC2`, the figure is -11.31%; as for `CN(C(=O)c1cn(C)cn1)[C@@H]1CCC[C@@H](Oc2ccccc2)[C@@H]1O`, 32.81%; as for `CCn1nc2c(cc1=O)CN(Cc1cc(C)on1)CC2`, 73.01%.
With `Cc1cccc(S(=O)(=O)N2C[C@@H]3C[C@@H](c4nc(C)no4)O[C@@H]3C2)c1`, the INHIBITION was 0.8%.
Consider `CC(C)c1nnc2n1CCN(CC(=O)N1CCc3ccccc3C1)C2`, for which the INHIBITION was found to be 54.92%.
Consider `O=C1C(Sc2nnnn2C2CC2)CCN1c1ccccc1F` (configuration not stated), for which the INHIBITION stood at 21.82%.
`CCN(CC)C(=O)CN1CCC2(C=Cc3cc(Cl)c(C)cc3O2)CC1`: the INHIBITION was 1.4%.
As for `Cc1cccc(CN2CCC23CCCNC3)n1` (configuration not stated), the figure is 20.51%.
As for `CC(C)C(Sc1ccccc1)C(=O)N(C)Cc1nnc2n1CCC2` (configuration not stated), the figure is 64.39%; as for `Cn1cc(CNCCNc2ncc(Cl)cc2Cl)cn1`, -12.84%; as for `Cc1nnc(CNC(C)c2cc(C)c(F)c(C)c2)s1` (configuration not stated), 31.51%.
As for `c1ccc(CN2CCCC(c3nccnc3-n3ccnc3)C2)cc1` (configuration not stated), the figure is 22.66%; as for `CN(Cc1nc2c(cnn2C)c(=O)[nH]1)Cc1ccco1`, 27.5%; as for `COc1cc(F)cc(NC(=O)NCc2cccc(N(C)C)n2)c1`, 23.92%.
As to `CC(C#N)(NC(=O)COc1ccccc1Br)C1CC1` (configuration not stated), the INHIBITION is given as 8.78%.
Under `O=C(Nc1ccccn1)NC(CCCO)c1ccccc1` (configuration not stated) stands -67.62%; under `Cn1cnnc1CNC(=O)C1CCCN(Cc2ccccc2)C1` (configuration not stated), 6.33%; under `O=C(CN1C=Nc2ccccc2S1(=O)=O)NCc1ccccc1`, 33.61%.
Under `CC(C)N1CCC2(CC1)CC(CC(N)=O)c1ccc(F)cc12` (configuration not stated) stands -94.52%.
For the molecule `O=C1O[C@@H]2CN(c3ccccn3)C[C@@H]2N1CCCc1ccc(F)cc1`, the INHIBITION is 12.55%.
Regarding `Fc1cnc(N2CCOC3(CCN(Cc4ccsc4)CC3)C2)nc1`, the INHIBITION is listed as -35.12%.
Under `CN(C)C(=O)N1CCC2(CCCN(Cc3cnn(C)c3)C2)C1` (configuration not stated) stands 40.67%; under `COCC[C@]1(O)CCN(Cc2nc(C)cs2)C[C@H]1C`, -9.15%.
As for `CNC(=O)COC1COC2(CCN(c3ccc(C)nn3)CC2)C1` (configuration not stated), the figure is -37.31%.
Take `COC(=O)CN1CCC(C(=O)c2cc(F)ccc2F)CC1`: the INHIBITION was found to be 35.23%.
As for `Cn1cc(CNC2CCCN(Cc3noc(C4CC4)n3)C2)cn1` (configuration not stated), the figure is 2.08%; as for `Cc1cc(C)c(CNC(=O)NC(C)c2ccc3c(c2)CCC3)c(=O)[nH]1` (configuration not stated), 50.05%; as for `Cc1nc(CN2CCC3(CC2)CC(=O)N(C)c2ccccc23)cs1`, 9.8%.
For the molecule `CN(C)C(=O)[C@H]1C[C@H]2OCC[C@H]2N(Cc2ccc(F)cc2)C1`, the INHIBITION came to 35.38%.
Under `O=C([C@@H]1CCCO1)N1CCOCC2(CCN(Cc3cccnc3)C2)C1` (some centres not stated) stands -31.3%; under `CCc1nnc2n1CCN(Cc1csc(-c3cnn(C)c3)n1)C2`, -4.69%.
For the molecule `CS(=O)(=O)N1CCCC1c1cccc(Nc2nccs2)n1` (configuration not stated), the INHIBITION was determined as 69.91%.
With `CCn1cnnc1C1CCN(C(=O)c2ccccc2F)CC1`, the INHIBITION was -19.35%.
As for `O=C(c1ccc(S(=O)(=O)N2CCNCC2)cc1)N1CCCC(O)C1` (configuration not stated), the figure is 57.4%; as for `Cc1oncc1C(=O)N1CC[C@H]2[C@H](CO[C@@H]2CNS(C)(=O)=O)C1`, 11.37%; as for `O=C(NCCCc1nc(=O)[nH][nH]1)Nc1ccc(Cl)cc1`, 23.64%.
As for `Cc1ccc(-c2noc(C(O)CC(C)C)n2)nn1` (configuration not stated), the figure is -12.08%; as for `CC1CCN(CCCNC(=O)NC(C)c2nncn2C)CC1` (configuration not stated), 6.3%.
Consider `CCc1ccc(C(=O)NC2CCN(c3cnn(C)c3)C2=O)o1` (configuration not stated), for which the INHIBITION turned out to be 26.65%.
With `O=C(c1ccccn1)N1C[C@H]2CC[C@@H](C1)N(C(=O)CCN1CCCC1)C2`, the INHIBITION is reported as -49.63%.
Under `Cc1cc(N(C)CCC(O)c2ccccc2)n2nccc2n1` (configuration not stated) stands 26.35%.
Under `Clc1cnccc1NCc1cccc(COC2CCOCC2)c1` stands 68.73%; under `OCC(O)CSCc1nnc(-c2cccc(F)c2)o1` (configuration not stated), 10.23%.
On to `CN(C)C(=O)c1nc2c(s1)CCCN2Cc1ccccc1`, for which the INHIBITION is on record as -4.2%.
Consider `NC1(C(=O)N2CCC(c3cc(-c4ccccc4Cl)n[nH]3)CC2)CCC1`, for which the INHIBITION is listed as 54.07%.
As for `CCn1ccc(CNC(=O)c2cc(OC)cc(OC)c2)n1`, the figure is 65.06%; as for `O=C(NCCCN1CCN(c2ncccn2)CC1)Nc1ccccn1`, 7.62%; as for `O=c1c(=CS(=O)(=O)Nc2ccc(Br)cc2)[nH]c(=O)n2cccc12`, -42.73%.
Under `O=C1CC(NS(=O)(=O)N2CCOCC2)CN1CCc1ccccc1` (configuration not stated) stands 43.44%; under `CO[C@@H]1CCC[C@@H](NC(=O)C(C)(C)c2cccc(F)c2)[C@H]1O`, -21.9%.
For `COc1ccnc(CN2CCCC(CCc3ccc(F)cc3)C2)c1OC` (configuration not stated), the INHIBITION is listed as 58.03%.
As for `Cc1nn2cccnc2c1C(=O)N1CCCC(n2ccnc2)C1` (configuration not stated), the figure is 28.51%.
As for `C[S+]([O-])c1nncn1CC(=O)c1ccc(Cl)c(Cl)c1` (configuration not stated), the figure is 20.66%; as for `COc1ccc(-c2nnc(SCC(=O)NCC(C)C)[nH]2)c(OC)c1`, -8.24%; as for `CC(C)c1nc(CN(C)C(=O)c2ccc(CN3CCCCC3)cc2)cs1`, 0.31%.
As for `Cc1noc(C)c1S(=O)(=O)NC(=O)COc1cccc(C(C)C)c1`, the figure is 42.99%; as for `CC(=O)c1cccc(NC(=O)Cn2nc(-c3cccs3)oc2=O)c1`, 51.94%; as for `O=C(O)c1ccccc1-n1cnc(CN2CCCc3ccccc32)c1`, 37.36%.
With `O=C(O)c1ccnc(SCC(=O)c2ccccc2)c1`, the INHIBITION amounted to 25.23%.
Under `CC(C)c1noc(C(C)N2CCN(Cc3nnc(C4CC4)o3)CC2)n1` (configuration not stated) stands 58.52%.
In the case of `O=C(O)[C@]12CCCN(CC3CCOC3)C[C@H]1CN(c1ncccn1)C2` (some centres not stated), the INHIBITION was 13.16%.
Under `CCN(Cc1noc(CC(C)C)n1)C[C@]1(O)CCCN2CCCC[C@@H]21` stands 6.33%.
As to `OC(CN1CCN(CC(F)F)CC1)c1ccc(Br)cc1` (configuration not stated), the INHIBITION was 15.84%.
Regarding `CC(CO)Nc1ccc(-c2nc(Cc3ccc(F)cc3)no2)cn1` (configuration not stated), the INHIBITION was 57.75%.
Under `CCOc1nnc(CN2CCN(CCOC)C(CC)C2)s1` (configuration not stated) stands -8.54%.
Under `Cc1ccc([C@]2(O)CC[C@H]3CN(Cc4cc(C)c(O)c(C)c4)C[C@H]32)nc1` stands 13.65%; under `O=C(O)c1nnn(-c2ccc(C(F)(F)F)cc2)c1-c1ccncc1`, -40.92%.
Under `Cc1nc(C)c(CN2CCOC[C@H](Oc3ccccc3)C2)s1` stands 64.92%.
With `Cc1cnn(C2CN(CC(=O)N(C)Cc3cccs3)C2)c1`, the INHIBITION came out at 7.67%.
Turning to `Cc1ncsc1C(=O)NC1CCN(Cc2ccc(C(F)(F)F)cc2)CC1`, the INHIBITION amounted to 74.35%.
As for `c1cncc(OCC2CN(Cc3ccsc3)Cc3nccn3C2)c1` (configuration not stated), the figure is 45.82%; as for `O=C(N1CCCC1)N1CCC2(CC1)C(=O)N(CC1CC1)c1ccccc12`, 31.5%.
With `COC(=O)c1cc(OCC2CCC2)cc(C(=O)N[C@@H]2CCCNC2)c1`, the INHIBITION is -28.09%.
For the molecule `O=C1NC2(CCN(Cc3cccnc3)CC2)CC1c1cccnc1` (configuration not stated), the INHIBITION is -22.79%.
On to `CCC[C@H]1CN(c2cncc(C(=O)N3CCCCC3)n2)C[C@@H]1N(C)C`, for which the INHIBITION is reported as -16.39%.
`Cc1cnc(C)c(N2CCCC(CO)(Cc3cccc(Cl)c3)C2)n1` (configuration not stated): the INHIBITION was found to be 8.14%.
Regarding `CCS(=O)(=O)c1ccccc1N1CCC(NC(=O)NC2CCCC2)CC1`, the INHIBITION is 64.71%.
`Cc1ccc(C)n1-c1ccsc1C(=O)NCC(=O)N1CCCC1`: the INHIBITION is on record as 36.34%.
Regarding `CN(C)Cc1cnc2n1CCN(C(=O)C1CC=CC1)CC2`, the INHIBITION stood at 46.27%.
For the molecule `Cn1c2ccccc2c2ncn(CCCN3CCOCC3)c(=O)c21`, the INHIBITION was found to be 23.65%.
As for `NC(=O)C(NC(=O)COC1CCCC1)c1ccccc1` (configuration not stated), the figure is -6.27%; as for `c1ccc(-c2cccc(N3CCC(NCCc4cscn4)CC3)c2)cc1`, -8.16%; as for `O=C(CCc1ccc(Cl)cc1)N[C@@H]1CC[C@@H](O)[C@@H]1O`, -11.3%.
As for `O=C(c1cocn1)N1C[C@H]2CCC[C@@]2(COc2ccccn2)C1`, the figure is -14.27%.
As for `Cc1nc2n(n1)CC(Nc1nc(C(F)(F)F)nc3ccccc13)CC2` (configuration not stated), the figure is 19.12%; as for `Cc1ccc(NC(=O)NCCCn2nc3ccccn3c2=O)cc1`, -17.83%.
For `c1cncc(-c2noc(CN3CCCC(Cn4cncn4)C3)n2)c1` (configuration not stated), the INHIBITION was -9.22%.
Under `CN(CC(=O)Nc1ccncc1)C1CCCN(c2cccnn2)C1` (configuration not stated) stands 7.13%.
